# Gal4-VP16 FLuc: inhibits Gal4-VP16 luciferase reporter, ROR gamma counter-screen; Drosophila S2 Gal4-VP16 UAS-luciferase, luminescence, 20 h; AID 2546; 3.5% of 310,000 active; Potency, µM (highest dose often 53.6 µM), for the others: at the top dose activity, negative = inhibition, usual class: inhibitors;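 also: Gal4-VP16 expression switched on by copper sulfate through the metallothionein promoter; potency is read from the fitted curve at half-maximal effect; % is scaled to controls: 0 for no effect and ±100 for the full control effect; nearly all actives have a fitted effect of over 50% in size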
# CtBP-E1A inh: blocks the CtBP interaction with E1A; AlphaScreen GST-E1A/His-CtBP binding, 1536-well; stronger effect = lower value; AID 651724; activity change, % (concentration not given with the values); 0.49% of 340,000 active; in the data active = activity change below about -65%; inconclusive = mostly about -30% to -63%; also: % is scaled to controls: 0 for no effect and ±100 for the full control effect
#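 Steps: dispense buffer (Tris pH 8.0, NaCl 300 mM, TCEP 1 mM, BSA, Tween 20); add 5X protein mix (GST-E1A, His-CtBP, 125 nM each); pin 23 nL compound; 2 h at 37 °C, dark; add 5X beads (50 ug/mL); 1 h; read.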
# Six1-Eya2 inh: Six1/Eya2 interaction inhibition; Q15475+O00167; AlphaScreen GST-Six1/His-Eya2 binding, biochemical; stronger effect = lower value; activity change, % (test concentration not listed); 0.56% of 360,000 active; AID 651725; in the data active = activity change below about -65%; inconclusive = mostly about -30% to -63%; also: % is scaled to controls: 0 for no effect and ±100 for the full control effect
#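 GST-Six1 + His-Eya2 (5X stock: 250/500 nM); Tris pH 8.0, 300 mM NaCl, 0.05% BSA, 0.02% Tween 20; GSH donor/Ni acceptor beads; 1 h 37 °C dark; AlphaScreen readout.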
# p53 reactivation: re-activators of mutant p53. H1299 p53-A138V BP100-luciferase reporter, luminescence, 24 h. Potency, µM (doses to about 92.2 µM), for the others: at the highest dose activity change, positive = activation, actives largely listed as activators. 0.063% of 320,000 active. AID 504706; also: potency is read from the fitted curve at half-maximal effect; % of control where 0% means no effect; nearly all actives have a fitted effect of over 45% in size
#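 H1299 (p53-null), stable ts p53-A138V + BP100-Luc; 1000 cells/well, Opti-MEM/10% FBS; cpd 4 pt, 1:5; 24 h, 37 deg C, 5% CO2; detection reagent 10 min RT; luminescence.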
# RORgamma inh: inhibitors of mouse ROR gamma transcriptional activity; P51450; Drosophila S2 Gal4-RORgamma UAS-luciferase reporter, 20 h; Potency, µM (titrated, usually from 53.6 µM), without a hit: at the highest dose activity change, negative = inhibition, most hits filed as inhibitors; 5.4% of 310,000 active; also: potency is read from the fitted curve at half-maximal effect; % is scaled to controls: 0 for no effect and ±100 for the full control effect; nearly all actives have a fitted effect of over 60% in size
#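 ROR gamma transcriptional activity was tracked as Gal4-UAS luciferase output in stably transfected Drosophila Schneider cells, with compound added 1 hr before 700 uM copper sulfate induction and a 20 hr ambient-temperature incubation.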
# Numbers without * were called inactive; ? = inconclusive; . = not tested or not shown; ! = a repeat was not active. Sampled rows, rich in hits. Any-hit rate of the full collection: about 5.4%. Unless noted, calls follow the shape of the dose curve; as a rule, active = well fitted curve in the direction sought with a large enough effect; inconclusive = small, poorly fitted or top-dose-only effect, or another doubt; inactive = no such curve, though single readings can be large; an effect the other way counts as inactive or inconclusive.
SMILES,Gal4-VP16 FLuc,CtBP-E1A inh,Six1-Eya2 inh,p53 reactivation,RORgamma inh
CC(=O)N1CCN(Cc2ccc(Cl)nc2)CC1,2%,7,3,4%,-34%
CCCSC(=O)Cl,3%,.,.,.,15%
CCCCC(=O)N/N=C/c1c(O)n(CCc2ccc(OC)c(OC)c2)c(=O)[nH]c1=O,-1%,-8,5,-7%,-33%
Nn1c(COc2ccc(Cl)cc2)n[nH]c1=S,6%,-1,-5,-2%,?
Cc1ccc(-n2sc3ccccc3c2=O)cc1,1.6µM*,-9,-9,-31%,5µM*
CC(=O)OC1CC(OC2C(O)CC(OC3C(O)CC(OC4CCC5(C)C(CCC6C5CC(O)C5(C)C(C7=CC(=O)OC7)CCC65O)C4)OC3C)OC2C)OC(C)C1OC1OC(CO)C(O)C(O)C1O (stereo unspecified),?,6,-4,.,-18%
CC(C)(C)OOC(=O)c1ccccc1,-7%,.,.,.,-18%
CCCC1COC(Cn2cncn2)(c2ccc(Cl)cc2Cl)O1 (stereo unspecified),18µM*!,-4,0,-7%,?
Cc1sc2c(c1C)C(c1cccs1)=NCC(=O)N2CC(=O)NCc1cccs1,-23%,53,7,-2%,28%
Nc1ccc([N+](=O)[O-])cc1O,?,.,.,.,23%
O=Cc1ccc2c(c1)OCO2,6%,.,.,.,0%
Cc1ccc(/C=C/C(=O)C2C(=O)c3ccccc3C2=O)cc1,?,-3,4,?,6.3µM*
O=C1NC(=O)N(CCc2ccc(F)cc2)C(=O)/C1=C\C=C\c1ccccc1,-5%,-2,21,-2%,-3%
O=C(/C=C/c1ccc(Cl)cc1)NC(=S)N1C[C@H]2C[C@H](C1)c1cccc(=O)n1C2,-3%,1,-2,15%,13µM*
CN1CCC(O)(c2cccs2)C(C(=O)c2cccs2)C1 (stereo unspecified),3.2µM*,-4,3,-39%,4µM*
C=CCC1([C@@H](C)CCC)C(=O)NC(=O)NC1=O,.,-13,3,9%,.
O=C1NC(=O)c2c1c1c3ccccc3n3c1c1c2c2ccccc2n1C1CCC3O1,-11%,.,.,.,-22%
C[C@@H]1O[C@@H](O[C@H]2CC[C@]3(C=O)C4CC[C@]5(C)[C@@H](C6=CC(=O)OC6)CC[C@]5(O)[C@@H]4CC[C@]3(O)C2)[C@H](O)[C@H](O)[C@H]1O (stereo partly specified),-6%,.,.,.,0%
Oc1ccc(Cl)cc1Sc1cc(Cl)ccc1O,?,-10,9,.,?
CCCCC(=O)N/N=C/c1c(O)n(CCc2ccccc2)c(=O)[nH]c1=O,-10%,?,?,2%,10µM*
COc1ccc(-c2oc3cc(OC)ccc3c(=O)c2O)cc1,7.9µM*,.,.,.,5µM*
COc1ccc(-n2nc(C(=O)NCC(=O)N3CCC4(CC3)OCCO4)c3ccccc3c2=O)cc1OC,?,-18,3,?,16µM*
O=C(CSc1nnc(NC(=O)c2ccccc2[N+](=O)[O-])s1)NCc1ccco1,6%,-6,5,11%,?
CC1(C)C(C(=O)N2CCN(c3ccc(Cl)cc3)CC2)C1(C)C,-11%,1,4,16%,19%
C/C(=N\NC(=O)c1ccccc1)c1c(O)n(C2CCCCC2)c(=O)[nH]c1=O,20µM*,.,-2,?,10µM*
SMILES,Gal4-VP16 FLuc,CtBP-E1A inh,Six1-Eya2 inh,p53 reactivation,RORgamma inh
CN(C)C(=Nc1ccccc1)P(=S)(N(C)C)N(C)C,-6%,0,3,-1%,10µM*
c1ccc2c(c1)OCC(C1=NCCN1)O2 (stereo unspecified),-1%,-3,1,7%,16µM*!
CCOCCSc1nc2c(c(-c3cccs3)c1C#N)CC/C2=C/c1cccs1,?,28,22,-7%,-43%
CCOP(=S)(OCC)Oc1ccc([N+](=O)[O-])cc1,3%,.,.,.,-3%
Cn1c(O)c(C2=NN(C(=O)CCl)C(c3ccccc3)C2)c(=O)n(C)c1=O (stereo unspecified),18µM*,.,-22,0%,?
O=[N+]([O-])c1cc(O)c(O)c([N+](=O)[O-])c1,-7%,-12,-27,1%,22µM*
COc1ccc(Cc2nccc3cc(OC)c(OC)cc23)cc1OC,28µM*!,-18,-23,-2%,?
CC1CCN(S(=O)(=O)c2ccc(NN=C(C#N)C#N)cc2)CC1,?,.,.,7%,?
C=CC=O,-22%,.,.,.,-5%
c1nc[n]([Sn]([CH]2CCCCC2)([CH]2CCCCC2)[CH]2CCCCC2)n1,22µM*,.,.,.,?
O=C(N/N=C/c1c(O)n(CCC2=CCCCC2)c(=O)[nH]c1=O)c1ccccc1,?,?,?,?,11µM*
Cc1ccccc1CCNCc1cc2cccc(C)c2[nH]c1=O,10µM*,.,4,?,?
CC[C@@H]1CN2CCc3cc(OC)c(OC)cc3[C@@H]2C[C@@H]1C[C@H]1NCCc2cc(OC)c(OC)cc21,-95%,.,.,.,1.1µM*
O=c1c2ccccc2[se]n1-c1ccccc1,11µM*,?,-8,1%,10µM*
CC1(C)N(O)C2CCCCC2N1O (stereo unspecified),?,-2,-5,-2%,16µM*
CCC(=NCCC(c1ccccc1)c1ccccc1)c1c(O)n(C)c(=O)n(C)c1=O,2%,7,10,1%,15%
O=C(Nc1cccc(C(F)(F)F)c1)OC1CN2CCC1CC2 (stereo unspecified),0%,.,7,-5%,12%
